Experimental data from PubChem BioAssay (NCATS).
Results filed as inconclusive are left out. Calls of active or inactive are those of the source. Unless noted, the call rests on the fitted dose curve; in most records, active means well fitted curve in the direction sought with a large enough effect; inconclusive means small, poorly fitted or top-dose-only effect, or another doubt; inactive means no such curve, though single readings can be large; an effect the other way counts as inactive or inconclusive.

What was measured:
[1] = molecular target: Mitogen-activated protein kinase 10 (Mus musculus) (UniProt Q61831); test: JNK3 AlphaScreen Assay (AID 530; active means well fitted curve in either direction with a large enough effect, not every such curve was filed as active;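 further: kinase came from lysate of stimulated human HepG2 cells; signal reports phosphorylation of biotinylated GST-cJun 1-79 at Ser73 with 10 µM ATP; on the % scale 0 is the no-effect control and ±100 the full control effect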)
Method in brief: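 Kinase buffer: 20 mM Tris-HCl pH 7.6, 10 mM MgCl2, 1 mM DTT, 0.1 mM Na3VO4, 0.01% Tween-20; ATP 10 uM. Substrate biotin-GST-cJun(1-79), enzyme from activated HepG2 lysates. Detection by Ser73 phospho-antibody AlphaScreen.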

[2] = Cell Viability - N2a (AID 540);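 further: cells exposed to compound for 40 h at 37 °C; nearly all actives have a fitted effect of over 45% in size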; further: potency means the concentration at half of the fitted maximal effect;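 on activity change, negative = cytotoxicity: plate controls were DMSO alone for no effect and tamoxifen control for full effect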
Method in brief: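 In this qHTS cytotoxicity screen, ATP-dependent luciferase luminescence reports viable N2a cells after a 40 hr compound exposure in complete culture medium. Potencies are AC50 values from standard Hill equation fits.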

[3] = Cell Viability - NIH 3T3 (AID 541); settings: NIH 3T3 cell viability, qHTS; activity change, negative = cytotoxicity: at 92.2 µM (top of the series);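 further: cells exposed to compound for 40 hours; nearly all actives have a fitted effect of over 25% in size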; further: potency means the concentration at half of the fitted maximal effect;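 on activity change, negative = cytotoxicity: plate controls were DMSO alone for no effect and tamoxifen positive control for full effect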
Method in brief: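 In this cytotoxicity screen, acute toxicity is scored as an ATP drop measured by CellTiter-Glo in NIH 3T3 fibroblasts following a 40 hr, 37 °C incubation with compound.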

[4] = Cell Viability - HUV-EC-C (AID 542);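 further: cells exposed to compound for 40 hours; on the % scale 0 is the no-effect control and ±100 the full control effect; nearly all actives have a fitted effect of over 35% in size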
Method in brief: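 Concentration-dependent ATP loss in HUV-EC-C cells is the measure. Exposure lasts 40 hr at 37 °C; luminescence follows CellTiter-Glo addition, and Hill fits give AC50.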

[5] = Cell Viability - Renal Proximal Tubule (AID 545);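 further: cells exposed to compound for 40 hours; nearly all actives have a fitted effect of over 40% in size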
Method in brief: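 Primary rat renal proximal tubule cells (1000/well) were treated with compounds for 40 hr at 37 °C in complete medium. Intracellular ATP was measured by CellTiter-Glo luminescence, and AC50 values came from Hill-equation fits of concentration-response data.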

[6] = Cell Viability - Mesenchymal (AID 546);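 further: cells exposed to compound for 40 hours before reading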
Method in brief: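 CellTiter-Glo luminescence (intracellular ATP, 20 min room temperature) after 40 hr compound exposure at 37 °C of 1000 glomerulus-derived human kidney mesenchymal cells/well; AC50 values obtained by fitting qHTS concentration-response data to the Hill equation.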

[7] = Cellular Toxicity (caspase-3) HepG2 (AID 654);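 further: cells exposed to compound for 16 hours before reading; 0% = DMSO alone and 100% = caspase signal from 100 µM tamoxifen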
Method in brief: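 Concentration-response AC50 values reflect caspase-3/7 induction in HepG2 cells after 16 hours of compound exposure, quantified by luminescence from liberated aminoluciferin and referenced to 100 uM tamoxifen as full stimulation.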

[8] = Cellular Toxicity (caspase-3) Jurkat (AID 655); settings: Jurkat caspase-3 activation, luminescence, DMSO = 0%, tamoxifen = 100%; at 92.2 µM (top of the series);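 further: cells exposed to compound for 16 h at 37 °C before reading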
Method in brief: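 Jurkat cells (5000/well) in complete medium were treated with compounds for 16 hr at 37 °C, then Caspase-Glo 3/7 luminescence was read after 20 min at room temperature. Data normalized to DMSO (basal) and 100 uM tamoxifen (100%); AC50 from Hill fit.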

[9] = Cellular Toxicity (caspase-3) SHSY5Y (AID 657)
Method in brief: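 SH-SY5Y human neuroblastoma cells (1500/well) were treated with compounds for 16 h at 37 °C, then Caspase-Glo 3/7 luminescence was read after 1 h at room temperature. Data normalized to DMSO and 10 uM staurosporine; AC50 from Hill fits.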

[10] = Cellular Toxicity (caspase-3) BJ (AID 658);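 further: 0% = DMSO basal and 100% = 10 µM staurosporine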
Method in brief: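 Caspase-Glo 3/7 luminescence, read 1 hr after reagent at room temperature, in normal BJ fibroblasts exposed 16 hours at 37 °C. AC50 values from Hill-equation concentration-response, scaled between DMSO basal and 10 uM staurosporine as 100%.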

[11] = Cellular Toxicity (caspase-3) MRC-5 (AID 659);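 further: 0% = DMSO basal and 100% = 10 µM staurosporine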
Method in brief: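 Luminescent Caspase-Glo 3/7 read-out (1 h, room temperature) after a 16 h, 37 °C compound exposure of MRC-5 lung fibroblasts at 1500 cells/well. Concentration-response AC50 from Hill equation; 0% DMSO, 100% 10 uM staurosporine.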

[12] = Cellular Toxicity (caspase-3) Mesangial (AID 660);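 further: combined caspase 3 and 7 activity read by Caspase-Glo luminescence; cells exposed to compound for 16 h before the caspase read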
Method in brief: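 AC50 values come from Hill-equation fits of caspase 3/7 activation, measured as Caspase-Glo luminescence in human glomerular mesangial cells exposed to compound for 16 h at 37 °C; 100% set by 100 uM tamoxifen.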

[13] = Cellular Toxicity (caspase-3) SK-N-SH (AID 661);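 further: 0% = DMSO basal and 100% = 10 µM staurosporine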
Method in brief: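 Apoptosis readout in SK-N-SH neuroblastoma: Caspase-Glo 3/7 luminescence following 16 hr treatment in complete culture medium. Normalization used DMSO and 10 uM staurosporine controls.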

[14] = Cellular Toxicity (caspase-3) H-4-II-E (AID 663); settings: Potency: caspase-3 activation; further: potency means the concentration at half of the fitted maximal effect;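 on caspase-3 activation: cells exposed to compound for 16 hr before readout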
Method in brief: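 Caspase 3/7 activation measured by luminescent aminoluciferin substrate cleavage after 16 hr compound treatment of H-4-II-E cells in complete medium. Increase normalized between DMSO (basal) and 100 uM tamoxifen (100%); Hill-equation AC50 from concentration-response.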

[15] = molecular target: Glucocorticoid receptor (Homo sapiens) (UniProt P04150); test: GR-GFP Redistribution (AID 450;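 active means compounds whose dose series gives a full or clear partial fitted curve of increased nuclear translocation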; further: potency means the concentration at half of the fitted maximal effect); settings: U2OS GR-GFP nuclear translocation, laser cytometry, 2 h
Sequence of Glucocorticoid receptor (Homo sapiens) (P04150 whole entry, looked up, the tested form may be a part): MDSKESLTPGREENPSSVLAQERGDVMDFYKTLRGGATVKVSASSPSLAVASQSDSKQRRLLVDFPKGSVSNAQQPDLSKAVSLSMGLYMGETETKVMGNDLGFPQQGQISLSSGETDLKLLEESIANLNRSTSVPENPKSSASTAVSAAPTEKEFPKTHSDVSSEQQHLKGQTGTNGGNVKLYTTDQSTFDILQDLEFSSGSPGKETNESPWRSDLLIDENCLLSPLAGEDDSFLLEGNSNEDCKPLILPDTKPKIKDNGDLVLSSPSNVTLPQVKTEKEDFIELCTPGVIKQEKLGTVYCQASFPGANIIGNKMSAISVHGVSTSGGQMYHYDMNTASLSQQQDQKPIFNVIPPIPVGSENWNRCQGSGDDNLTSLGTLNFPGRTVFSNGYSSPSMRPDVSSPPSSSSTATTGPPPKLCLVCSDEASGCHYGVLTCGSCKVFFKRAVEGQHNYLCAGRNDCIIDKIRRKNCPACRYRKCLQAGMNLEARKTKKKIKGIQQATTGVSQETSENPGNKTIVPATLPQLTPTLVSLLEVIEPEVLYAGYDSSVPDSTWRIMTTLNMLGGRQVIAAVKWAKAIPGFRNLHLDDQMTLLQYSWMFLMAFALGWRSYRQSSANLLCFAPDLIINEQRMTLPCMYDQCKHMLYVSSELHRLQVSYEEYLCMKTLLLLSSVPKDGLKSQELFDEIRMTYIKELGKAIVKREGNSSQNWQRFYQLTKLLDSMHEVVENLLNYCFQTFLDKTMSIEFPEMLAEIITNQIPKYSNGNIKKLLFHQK

[16] = molecular target: Glucocorticoid receptor (Homo sapiens) (UniProt P04150); test: GR-EFC Redistribution (AID 451; calls by dose curve; further: potency means the concentration at half of the fitted maximal effect); settings: CHO-K1 GR-EFC translocation, beta-gal luminescence, 2 h
Method in brief: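 Translocation of GR-ED fusion to nuclear EA restores b-gal, read by luminescence after 1 h room-temperature detection. Engineered CHO-K1 biosensor cells, 1,000/well, exposed 2 h at 37 C to titrations up to 46 uM final.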

[17] = molecular target: 3',5'-cyclic-AMP phosphodiesterase 4B (Homo sapiens) (UniProt Q07343); test: qHTS Assay for Inhibitors of PDE-IV (AID 607; active means well fitted activation curve with a large enough effect in the main read-out, with a control signal flat, not every such curve was filed as active; further: % of control where 0% means no effect)
Sequence of 3',5'-cyclic-AMP phosphodiesterase 4B (Homo sapiens) (Q07343 whole entry, looked up): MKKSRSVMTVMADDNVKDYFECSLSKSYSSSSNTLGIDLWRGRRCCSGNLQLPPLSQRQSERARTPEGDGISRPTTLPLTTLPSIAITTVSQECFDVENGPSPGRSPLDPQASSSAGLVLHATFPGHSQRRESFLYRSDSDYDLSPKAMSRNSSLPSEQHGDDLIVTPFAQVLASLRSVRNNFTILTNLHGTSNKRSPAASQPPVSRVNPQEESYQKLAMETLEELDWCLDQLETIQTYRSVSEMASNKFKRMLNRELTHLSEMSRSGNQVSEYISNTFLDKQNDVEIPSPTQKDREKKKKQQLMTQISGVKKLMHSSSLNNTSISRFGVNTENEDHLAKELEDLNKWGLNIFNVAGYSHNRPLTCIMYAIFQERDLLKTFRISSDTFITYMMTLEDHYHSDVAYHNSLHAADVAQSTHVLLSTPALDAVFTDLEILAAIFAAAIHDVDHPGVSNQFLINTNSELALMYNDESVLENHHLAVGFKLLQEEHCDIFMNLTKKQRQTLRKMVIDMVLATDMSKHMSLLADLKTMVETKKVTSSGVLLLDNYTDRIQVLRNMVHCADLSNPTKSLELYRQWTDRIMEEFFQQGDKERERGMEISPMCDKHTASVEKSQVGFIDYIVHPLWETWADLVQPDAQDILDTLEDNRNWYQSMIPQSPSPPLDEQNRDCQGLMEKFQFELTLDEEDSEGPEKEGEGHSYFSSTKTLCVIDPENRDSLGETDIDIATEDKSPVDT
Method in brief: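 Live HEK293 cells with a modified cyclic nucleotide-gated (CNG) channel report intracellular cAMP via membrane-potential dye fluorescence (ex 535/em 590 nm). Endogenous PDE-IV was targeted. Compounds were tested at up to 22.9 uM final; RO 20-1724 100 uM served as control.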

[18] = Cell Viability - H-4-II-E (AID 543);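 further: cells exposed to compound for 40 hours; nearly all actives have a fitted effect of over 35% in size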; further: potency means the concentration at half of the fitted maximal effect
Method in brief: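 AC50 from Hill-modelled qHTS concentration-response curves. H-4-II-E rat hepatoma cells in complete medium, 40 hr exposure at 37 °C, viability by CellTiter-Glo ATP luminescence.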

[19] = Cell Viability - SH-SY5Y (AID 544); settings: SH-SY5Y neuroblastoma cell viability; viability change, negative = cytotoxic: at 92.2 µM (top of the series);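 further: cells exposed to compound for 40 hours; nearly all actives have a fitted effect of over 55% in size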; further: potency means the concentration at half of the fitted maximal effect
Method in brief: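 Quantitative HTS in SH-SY5Y neuroblastoma cells, 40 hr treatment at 37 °C, ATP content by luciferase luminescence; AC50 from Hill fits.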

NCCNc1cccc2ccccc12
inactive: Potency [1] | Potency [2] | activity change, negative = cytotoxicity [3] -24.9% | outcome [4] | outcome [5] | outcome [6] | outcome [7] | caspase-3 activation [8] 6.22% | outcome [9] | outcome [10] | outcome [11] | outcome [12] | outcome [13] | Potency [14]

CCN(CC)CCNc1ccc(CO)c2sc3ccccc3c(=O)c12
inactive: Potency [15] > 20.6 µM | Potency [16] > 20.6 µM | Potency [1] | outcome [17]

COc1cc(C)nc(-n2nc(C)cc2OC)n1
inactive: Potency [15] > 20.6 µM | Potency [16] > 20.6 µM | Potency [1] | outcome [17]

N=C(N)N1CCc2ccccc2C1
inactive: Potency [15] > 20.6 µM | Potency [16] > 20.6 µM | Potency [1] | outcome [17]

CCN(CC)CCNC(=O)c1cc(Br)c(N)cc1OC
inactive: Potency [1] | outcome [17]

CN(C)CCC[C@@]1(c2ccc(F)cc2)OCc2cc(C#N)ccc21
inactive: Potency [15] > 46 µM | Potency [16] > 46 µM | outcome [17]

NS(=O)(=O)c1cc(C(=O)O)cc(N2CCCC2)c1Oc1ccccc1
active: Potency [15] 2.81 µM
inactive: Potency [16] > 20.6 µM | Potency [1] | outcome [17]

c1ccc(CC2=NCCN2)cc1
inactive: Potency [1] | outcome [17]

Cl/C(=C\n1cncn1)c1ccc(Cl)cc1Cl
inactive: Potency [15] > 46 µM | Potency [16] > 46 µM | outcome [17]

Cc1cc(-c2ccccc2)nnc1NCCN1CCOCC1
inactive: Potency [1] | outcome [17]

COc1cc([C@H]2Oc3cc([C@H]4Oc5cc(O)cc(O)c5C(=O)[C@@H]4O)ccc3O[C@@H]2CO)ccc1O
active: Potency [3] 31.6 µM | Potency [18] 31.6 µM | viability change, negative = cytotoxic [19] -84.4% | Potency [14] 31.6 µM
inactive: Potency [2] | outcome [4] | outcome [6] | outcome [7] | caspase-3 activation [8] 7.36% | outcome [9] | outcome [10] | outcome [11] | outcome [12] | outcome [13]

CCOC(=O)Nc1ccc2c(c1)N(C(=O)CCN1CCOCC1)c1ccccc1S2
inactive: Potency [16] > 20.6 µM | Potency [1]

Oc1c(Cl)cc(Cl)c(Cl)c1Cc1c(O)c(Cl)cc(Cl)c1Cl
active: Potency [2] 0.794 µM | activity change, negative = cytotoxicity [3] -102% | Potency [18] 31.6 µM | Potency [19] 15.8 µM
inactive: Potency [1] | outcome [6] | outcome [7] | outcome [9] | outcome [10] | outcome [11] | outcome [12] | outcome [13] | Potency [14]

OC[C@H]1O[C@@H]2O[C@H]3[C@H](O)[C@@H](O)[C@@H](O[C@H]4[C@H](O)[C@@H](O)[C@@H](O[C@H]5[C@H](O)[C@@H](O)[C@@H](O[C@H]6[C@H](O)[C@@H](O)[C@@H](O[C@H]7[C@H](O)[C@@H](O)[C@@H](O[C@H]8[C@H](O)[C@@H](O)[C@@H](O[C@H]1[C@H](O)[C@H]2O)O[C@@H]8CO)O[C@@H]7CO)O[C@@H]6CO)O[C@@H]5CO)O[C@@H]4CO)O[C@@H]3CO
inactive: Potency [1] | Potency [2] | activity change, negative = cytotoxicity [3] 5.27% | outcome [4] | Potency [18] | viability change, negative = cytotoxic [19] -6.32% | outcome [5] | outcome [6] | outcome [7] | caspase-3 activation [8] 1.07% | outcome [9] | outcome [10] | outcome [11] | outcome [12] | outcome [13] | Potency [14]

COc1ccc(C(=O)c2ccccc2O)c(O)c1
inactive: Potency [15] > 20.6 µM | Potency [16] > 20.6 µM | Potency [1] | outcome [17]

NS(=O)(=O)Cc1noc2ccccc12
inactive: Potency [15] > 46 µM | Potency [16] > 46 µM | Potency [1] | outcome [17]

CN=C(N)NCCC[C@H](N)C(=O)O
inactive: Potency [1] | outcome [17]

COc1cc(NS(=O)(=O)c2ccc(N)cc2)ncn1
inactive: Potency [15] > 20.6 µM | Potency [16] > 20.6 µM | Potency [1] | outcome [17]

C/C=C/c1ccc(O)c(OC)c1
inactive: Potency [1] | Potency [2] | activity change, negative = cytotoxicity [3] -17% | outcome [4] | Potency [18] | viability change, negative = cytotoxic [19] 1.26% | outcome [5] | outcome [6] | outcome [7] | caspase-3 activation [8] 1.5% | outcome [9] | outcome [10] | outcome [11] | outcome [12] | outcome [13] | Potency [14]

COc1cc(C(=O)NCc2ccc(OCCN(C)C)cc2)cc(OC)c1OC
inactive: Potency [15] > 20.6 µM | Potency [16] > 20.6 µM | Potency [1] | outcome [17]

CC[C@H](c1ccc(O)cc1)[C@@H](CC)c1ccc(O)cc1
inactive: Potency [15] > 20.6 µM | Potency [16] > 20.6 µM | Potency [1] | outcome [17]

Nc1ccc(C(=O)NCC(=O)O)cc1
inactive: Potency [15] > 20.6 µM | Potency [16] > 20.6 µM | outcome [17]

O=C(O)c1ccc(S(=O)(=O)N(Cl)Cl)cc1
inactive: Potency [1] | Potency [2] | activity change, negative = cytotoxicity [3] -11.9% | outcome [4] | Potency [18] | viability change, negative = cytotoxic [19] -7.18% | outcome [5] | outcome [6] | outcome [7] | caspase-3 activation [8] 0.943% | outcome [9] | outcome [10] | outcome [11] | outcome [12] | outcome [13] | Potency [14]

CCCCC(CC)COC(=O)c1ccc(N(C)C)cc1 (stereo unspecified)
inactive: Potency [2] | activity change, negative = cytotoxicity [3] -7.45% | outcome [4] | Potency [18] | viability change, negative = cytotoxic [19] 0.409% | outcome [5] | outcome [6] | outcome [7] | caspase-3 activation [8] 1.94% | outcome [9] | outcome [10] | outcome [11] | outcome [12] | outcome [13] | Potency [14]

NC(=O)c1ccccc1O
inactive: Potency [1] | Potency [2] | activity change, negative = cytotoxicity [3] 6.43% | outcome [4] | Potency [18] | viability change, negative = cytotoxic [19] 4.84% | outcome [5] | outcome [6] | outcome [7] | caspase-3 activation [8] -0.838% | outcome [9] | outcome [10] | outcome [11] | outcome [12] | outcome [13] | Potency [14]

C=C[C@H]1CN2CC[C@H]1C[C@@H]2[C@@H](O)c1ccnc2ccc(OC)cc12
inactive: Potency [1] | Potency [2] | outcome [4] | Potency [18] | viability change, negative = cytotoxic [19] -25.7% | outcome [5] | outcome [6] | outcome [7] | outcome [9] | outcome [10] | outcome [11] | outcome [12] | outcome [13] | Potency [14]

Oc1ccc(Cl)cc1Cc1cc(Cl)ccc1O
inactive: Potency [1] | outcome [9] | outcome [10] | outcome [11] | outcome [12] | outcome [13] | Potency [14]
active: Potency [2] 31.6 µM | activity change, negative = cytotoxicity [3] -84.9% | viability change, negative = cytotoxic [19] -85.8% | caspase-3 activation [8] 86%

O=C1C(=O)c2ccccc2C(O)=C1C1CCC(c2ccc(Cl)cc2)CC1 (stereo unspecified)
inactive: Potency [1] | outcome [17]

CCc1cc(Cl)c(OC)c(C(=O)NC[C@@H]2CCCN2CC)c1O
inactive: Potency [15] > 20.6 µM | Potency [16] > 20.6 µM | Potency [1] | outcome [17]
